“And” between values parts separate entries of the source, which are not always exact repeats. Identical values can stand only once. Records with an inconclusive call do not appear. Some structures have more than one record in an assay (separate samples or runs), and their calls can disagree. The source made the active and inactive calls. Unless noted, calls follow the shape of the dose curve; as a rule, active = well fitted activation curve with a large enough effect in the main read-out, with a control signal flat (not every such curve was filed as active); inconclusive = small, poorly fitted or top-dose-only effect, or effect the other way, or a change in a side signal; inactive = flat fitted curve, though single readings scatter.
target: 3',5'-cyclic-AMP phosphodiesterase 4B (Homo sapiens) (UniProt Q07343); experiment: qHTS Assay for Inhibitors of PDE-IV (AID 607); details: HEK293 ACTOne CNG channel cells, membrane potential fluorescence; series mostly up to 22.9 µM; activation (PDE inhibition): at the top concentration; also: potency is read from the fitted curve at half-maximal effect; as to activation (PDE inhibition): % of control where 0% means no effect
Sequence (Q07343 whole entry, looked up): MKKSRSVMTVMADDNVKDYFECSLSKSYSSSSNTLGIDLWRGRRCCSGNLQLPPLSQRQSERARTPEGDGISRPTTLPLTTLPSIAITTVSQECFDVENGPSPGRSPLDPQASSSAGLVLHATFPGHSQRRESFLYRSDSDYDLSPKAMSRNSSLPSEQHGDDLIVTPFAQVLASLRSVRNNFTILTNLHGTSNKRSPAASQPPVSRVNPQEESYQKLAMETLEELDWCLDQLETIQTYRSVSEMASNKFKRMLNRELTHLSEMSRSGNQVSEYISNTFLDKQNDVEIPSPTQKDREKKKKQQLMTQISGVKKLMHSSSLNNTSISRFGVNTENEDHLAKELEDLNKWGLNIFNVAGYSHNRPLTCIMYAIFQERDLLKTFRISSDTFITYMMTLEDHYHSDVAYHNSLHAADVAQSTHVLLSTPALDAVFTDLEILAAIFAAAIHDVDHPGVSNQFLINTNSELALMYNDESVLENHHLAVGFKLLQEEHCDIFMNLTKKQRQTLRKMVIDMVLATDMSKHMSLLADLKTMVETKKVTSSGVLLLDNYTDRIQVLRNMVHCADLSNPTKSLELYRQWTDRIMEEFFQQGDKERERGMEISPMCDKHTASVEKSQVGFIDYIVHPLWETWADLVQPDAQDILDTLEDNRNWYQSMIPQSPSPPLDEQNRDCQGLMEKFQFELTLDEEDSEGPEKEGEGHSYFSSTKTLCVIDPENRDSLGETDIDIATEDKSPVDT
Procedure, shortened: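 ACTOne HEK293 cells carry a modified cAMP-gated CNG channel and express endogenous PDE4; plated 1000 cells/well, compounds up to 22.9 uM final. Membrane-potential dye fluorescence (ex 535/em 590) was read; parental cells received 10 uM forskolin + 100 uM RO 20-1724.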

Q: Which Potency does the source give for `CCOC(=O)c1ncn2c1CN(C)C(=O)c1cc(F)ccc1-2` here?
A: Its Potency is “inactive”.

Q: With `CN1CCN(C2=Nc3cc(Cl)ccc3Nc3ccccc32)CC1` as the compound, how does the Potency read?
A: The Potency was “inactive”.

Q: Which Potency does the source give for `Cc1cc(C(C)(C)C)c(O)c(C)c1CC1=NCCN1` here?
A: Its Potency is “inactive”.

Q: For `Cc1ccc(C(=O)Nc2ccc(S(=O)(=O)O)c3cc(S(=O)(=O)O)cc(S(=O)(=O)O)c23)cc1NC(=O)c1cccc(NC(=O)Nc2cccc(C(=O)Nc3cc(C(=O)Nc4ccc(S(=O)(=O)O)c5cc(S(=O)(=O)O)cc(S(=O)(=O)O)c45)ccc3C)c2)c1`, which Potency is on record?
A: The Potency was “inactive”.

Q: For `O=c1c(O)c(-c2ccc(O)c(O)c2)oc2cc(O)cc(O)c12`, which Potency is on record?
A: Its Potency is “inactive”.

Q: With `CN(C)C(=O)C(CCN1CCC(O)(c2ccc(Cl)cc2)CC1)(c1ccccc1)c1ccccc1` as the compound, how does the Potency read?
A: Its Potency is “inactive and 3.79 µM (active)”.

Q: For `CNCCCC12CCC(c3ccccc31)c1ccccc12`, which “activation (PDE inhibition)” value is on record?
A: Its value is 29.2% (inactive).

Q: With `O=C1c2c(O)ccc(O)c2C(=O)c2c(NCCNCCO)ccc(NCCNCCO)c21` as the compound, how does the Potency read?
A: Its Potency is “inactive”.

Q: For `NCCCCCC(=O)O`, which Potency is on record?
A: Its Potency is “inactive”.

Q: With `OCCN1CCN(CCCN2c3ccccc3Sc3ccc(C(F)(F)F)cc32)CC1` as the compound, how does the Potency read?
A: The Potency was “inactive”.

Q: With `CN(C)CCOC(c1ccccc1)c1ccccc1` as the compound, how does the Potency read?
A: Its Potency is “inactive”.

Q: With `NCCc1cnc[nH]1` as the compound, how does the “activation (PDE inhibition)” value read?
A: Its value is -17.8% (inactive).

Q: With `CN(C)CCC=C1c2ccccc2C=Cc2ccccc21` as the compound, how does the Potency read?
A: Its Potency is “inactive”.

Q: With `COc1cc2nc(N3CCN(C(=O)c4ccco4)CC3)nc(N)c2cc1OC` as the compound, how does the Potency read?
A: The Potency was “inactive”.

Q: For `CN(C)c1nc(N(C)C)nc(N(C)C)n1`, which Potency is on record?
A: The Potency was “inactive”.

Q: With `OCCN(CCO)c1nc(N2CCCCC2)c2nc(N(CCO)CCO)nc(N3CCCCC3)c2n1` as the compound, how does the Potency read?
A: The Potency was “inactive”.

Q: For `CN1CCN(CCCN2c3ccccc3Sc3ccc(Cl)cc32)CC1`, which Potency is on record?
A: Its Potency is “inactive”.

Q: Which Potency does the source give for `NC12CC3CC(CC(C3)C1)C2` here?
A: The Potency was “inactive”.

Q: With `CC[C@@]1(O)C(=O)OCc2c1cc1n(c2=O)Cc2cc3c(CN(C)C)c(O)ccc3nc2-1` as the compound, how does the “activation (PDE inhibition)” value read?
A: The value was -7.76% (inactive).

Q: Which Potency does the source give for `O=C(c1ccc(F)cc1)C1CCN(CCn2c(=O)[nH]c3ccccc3c2=O)CC1` here?
A: Its Potency is “inactive”.

Q: Which Potency does the source give for `Cn1cnc2c1c(=O)[nH]c(=O)n2C` here?
A: Its Potency is “inactive”.

Q: For `CN(C)C(=N)N=C(N)N`, which “activation (PDE inhibition)” value is on record?
A: The value was 2.02% (inactive).

Q: With `O=C(CCCN1CCC(O)(c2ccc(Cl)cc2)CC1)c1ccc(F)cc1` as the compound, how does the “activation (PDE inhibition)” value read?
A: Its value is 16.1% (inactive).

Q: Which “activation (PDE inhibition)” value does the source give for `NC(=O)NO` here?
A: The value was -3.68% (inactive).

Q: For `Cn1ccc2cc3c(cc21)CCN3C(=O)Nc1cccnc1`, which “activation (PDE inhibition)” value is on record?
A: Its value is -1.23% (inactive).

Q: For `Cc1cc(C(C)(C)C)cc(C)c1CC1=NCCN1`, which “activation (PDE inhibition)” value is on record?
A: Its value is 12.1% (inactive).

test system: not listed separately; experiment: Cellular Toxicity (caspase-3) HepG2 (AID 654; active = well fitted curve in the direction sought with a large enough effect; an effect the other way counts as inactive or inconclusive;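 also: cells exposed to compound for 16 hours before reading; 0% = DMSO alone and 100% = caspase signal from 100 µM tamoxifen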); details: HepG2 caspase-3 activation, luminescence, 0% = DMSO only, 100% = tamoxifen; series mostly up to 92.2 µM; caspase-3 activation: at the top concentration
Procedure, shortened: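 Concentration-response AC50 values reflect caspase-3/7 induction in HepG2 cells after 16 hours of compound exposure, quantified by luminescence from liberated aminoluciferin and referenced to 100 uM tamoxifen as full stimulation.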

Q: For `Cc1cn([C@H]2C[C@H](N=[N+]=[N-])[C@@H](CO)O2)c(=O)[nH]c1=O`, which “caspase-3 activation” value is on record?
A: The value was 0.189% (inactive).

Q: For `Cc1cn([C@H]2C=C[C@@H](CO)O2)c(=O)[nH]c1=O`, which outcome is on record?
A: The outcome was “inactive”.

Q: For `COc1ccc(CCN(C)CCCC(C#N)(c2ccc(OC)c(OC)c2)C(C)C)cc1OC` (stereo not drawn), which “caspase-3 activation” value is on record?
A: Its value is 1.23% (inactive).

test system: not listed separately; experiment: Cellular Toxicity (caspase-3) Jurkat (AID 655; active = well fitted curve in the direction sought with a large enough effect; an effect the other way counts as inactive or inconclusive;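 also: cells exposed to compound for 16 h at 37 °C before reading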); details: Jurkat caspase-3 activation, luminescence; series mostly up to 92.2 µM; caspase-3 activation: at the top concentration
Procedure, shortened: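 qHTS in human Jurkat T-cell leukemia line: 16 hr compound treatment at 37 °C, caspase-3/7 activity measured by Caspase-Glo luminescence. AC50 derived from Hill equation.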

Q: For `Cc1cn([C@H]2C[C@H](N=[N+]=[N-])[C@@H](CO)O2)c(=O)[nH]c1=O`, which “caspase-3 activation” value is on record?
A: The value was 0.426% (inactive).

Q: Which Potency does the source give for `Cc1cn([C@H]2C=C[C@@H](CO)O2)c(=O)[nH]c1=O` here?
A: The Potency was “inactive”.

Q: With `COc1ccc(CCN(C)CCCC(C#N)(c2ccc(OC)c(OC)c2)C(C)C)cc1OC` (stereo not drawn) as the compound, how does the “caspase-3 activation” value read?
A: The value was 1.93% (inactive).

test system: not listed separately; experiment: Cellular Toxicity (caspase-3) HUV-EC-C (AID 656; active = well fitted curve in the direction sought with a large enough effect; an effect the other way counts as inactive or inconclusive); details: HUV-EC-C cells, caspase-3 activation (apoptosis), vehicle = 0, 100 µM tamoxifen = 100%; series mostly up to 92.2 µM; caspase-3 activation: at the top concentration
Procedure, shortened: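 Concentration-dependent caspase 3/7 induction was assessed in HUV-EC-C cells exposed for 16 hours. Data scaled between DMSO and tamoxifen (100 uM) controls.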

Q: With `Cc1cn([C@H]2C[C@H](N=[N+]=[N-])[C@@H](CO)O2)c(=O)[nH]c1=O` as the compound, how does the “caspase-3 activation” value read?
A: The value was 0.197% (inactive).

Q: Which outcome does the source give for `Cc1cn([C@H]2C=C[C@@H](CO)O2)c(=O)[nH]c1=O` here?
A: The outcome was “inactive”.

Q: Which “caspase-3 activation” value does the source give for `COc1ccc(CCN(C)CCCC(C#N)(c2ccc(OC)c(OC)c2)C(C)C)cc1OC` (stereo not drawn) here?
A: The value was 16.9% (inactive).

test system: not listed separately; experiment: Cellular Toxicity (caspase-3) SHSY5Y (AID 657; active = well fitted curve in the direction sought with a large enough effect; an effect the other way counts as inactive or inconclusive); details: SH-SY5Y caspase-3 activation, DMSO zero, 10 µM staurosporine = 100%; series mostly up to 91.7 µM; caspase-3 activation: at the top concentration
Procedure, shortened: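 Readout: caspase-cleaved peptide-aminoluciferin substrate driving luciferase light in SH-SY5Y neuroblastoma cells after 16 h treatment. Response normalized to DMSO and 10 uM staurosporine controls.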

Q: With `Cc1cn([C@H]2C[C@H](N=[N+]=[N-])[C@@H](CO)O2)c(=O)[nH]c1=O` as the compound, how does the “caspase-3 activation” value read?
A: The value was -0.419% (inactive).

Q: For `Cc1cn([C@H]2C=C[C@@H](CO)O2)c(=O)[nH]c1=O`, which outcome is on record?
A: The outcome was “inactive”.

Q: With `COc1ccc(CCN(C)CCCC(C#N)(c2ccc(OC)c(OC)c2)C(C)C)cc1OC` (stereo not drawn) as the compound, how does the “caspase-3 activation” value read?
A: The value was 0.891% (inactive).

test system: not listed separately; experiment: Cellular Toxicity (caspase-3) BJ (AID 658; active = well fitted curve in the direction sought with a large enough effect; an effect the other way counts as inactive or inconclusive); details: BJ fibroblasts, luminescence, normalized: DMSO 0%, staurosporine 100%; series mostly up to 91.7 µM; caspase-3 activation: at the top concentration
Procedure, shortened: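 qHTS, BJ fibroblasts, 1000 cells/well; 5 hr preincubation, 16 hr compound, 37 °C; Caspase-Glo 3/7 reagent, 1 hr RT; luminescence. DMSO = 0%, 10 uM staurosporine = 100%. Hill-equation AC50.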

Q: For `Cc1cn([C@H]2C[C@H](N=[N+]=[N-])[C@@H](CO)O2)c(=O)[nH]c1=O`, which “caspase-3 activation” value is on record?
A: The value was -0.377% (inactive).

Q: With `Cc1cn([C@H]2C=C[C@@H](CO)O2)c(=O)[nH]c1=O` as the compound, how does the outcome read?
A: Its outcome is “inactive”.

Q: With `COc1ccc(CCN(C)CCCC(C#N)(c2ccc(OC)c(OC)c2)C(C)C)cc1OC` (stereo not drawn) as the compound, how does the “caspase-3 activation” value read?
A: The value was -0.437% (inactive).

test system: not listed separately; experiment: Cellular Toxicity (caspase-3) MRC-5 (AID 659; active = well fitted curve in the direction sought with a large enough effect; an effect the other way counts as inactive or inconclusive); details: MRC-5 cells, luminescence, normalized: DMSO 0%, 10 µM staurosporine 100%; series mostly up to 91.7 µM; caspase-3 activation: at the top concentration
Procedure, shortened: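 MRC-5 fibroblasts, 1500/well; 16 h cpd, 37 °C; Caspase-Glo 3/7, 1 h RT; lumi read. Norm: DMSO = 0%, 10 uM staurosporine = 100%. Hill-fit AC50 from qHTS conc-response.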

Q: For `Cc1cn([C@H]2C[C@H](N=[N+]=[N-])[C@@H](CO)O2)c(=O)[nH]c1=O`, which “caspase-3 activation” value is on record?
A: Its value is -0.605% (inactive).

Q: For `Cc1cn([C@H]2C=C[C@@H](CO)O2)c(=O)[nH]c1=O`, which outcome is on record?
A: The outcome was “inactive”.

Q: With `COc1ccc(CCN(C)CCCC(C#N)(c2ccc(OC)c(OC)c2)C(C)C)cc1OC` (stereo not drawn) as the compound, how does the “caspase-3 activation” value read?
A: The value was -0.0203% (inactive).

test system: not listed separately; experiment: Cellular Toxicity (caspase-3) Mesangial (AID 660; active = well fitted curve in the direction sought with a large enough effect; an effect the other way counts as inactive or inconclusive;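 also: combined caspase 3 and 7 activity read by Caspase-Glo luminescence; cells exposed to compound for 16 h before the caspase read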); details: mesangial cells, normalized: DMSO 0%, 100 µM tamoxifen 100%; series mostly up to 91.7 µM; caspase-3 activation: at the top concentration
Procedure, shortened: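 AC50 values come from Hill-equation fits of caspase 3/7 activation, measured as Caspase-Glo luminescence in human glomerular mesangial cells exposed to compound for 16 h at 37 °C; 100% set by 100 uM tamoxifen.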

Q: With `Cc1cn([C@H]2C[C@H](N=[N+]=[N-])[C@@H](CO)O2)c(=O)[nH]c1=O` as the compound, how does the “caspase-3 activation” value read?
A: Its value is 0.29% (inactive).

Q: With `Cc1cn([C@H]2C=C[C@@H](CO)O2)c(=O)[nH]c1=O` as the compound, how does the outcome read?
A: The outcome was “inactive”.

Q: With `COc1ccc(CCN(C)CCCC(C#N)(c2ccc(OC)c(OC)c2)C(C)C)cc1OC` (stereo not drawn) as the compound, how does the “caspase-3 activation” value read?
A: Its value is -0.0446% (inactive).

test system: not listed separately; experiment: Cellular Toxicity (caspase-3) SK-N-SH (AID 661; active = well fitted curve in the direction sought with a large enough effect; an effect the other way counts as inactive or inconclusive); details: SK-N-SH caspase-3 activation, qHTS; series mostly up to 91.7 µM; caspase-3 activation: at the top concentration
Procedure, shortened: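 Apoptosis readout in SK-N-SH neuroblastoma: Caspase-Glo 3/7 luminescence following 16 hr treatment in complete culture medium. Normalization used DMSO and 10 uM staurosporine controls.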

Q: With `Cc1cn([C@H]2C[C@H](N=[N+]=[N-])[C@@H](CO)O2)c(=O)[nH]c1=O` as the compound, how does the “caspase-3 activation” value read?
A: The value was -1.72% (inactive).

Q: For `Cc1cn([C@H]2C=C[C@@H](CO)O2)c(=O)[nH]c1=O`, which Potency is on record?
A: The Potency was “inactive”.

Q: With `COc1ccc(CCN(C)CCCC(C#N)(c2ccc(OC)c(OC)c2)C(C)C)cc1OC` (stereo not drawn) as the compound, how does the “caspase-3 activation” value read?
A: Its value is -1.1% (inactive).

test system: not listed separately; experiment: Cellular Toxicity (caspase-3) H-4-II-E (AID 663; active = well fitted curve in the direction sought with a large enough effect; an effect the other way counts as inactive or inconclusive;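 also: cells exposed to compound for 16 hr before readout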); details: H-4-II-E rat hepatoma, scaled: DMSO 0%, 100 µM tamoxifen 100%; series mostly up to 92.2 µM; caspase-3 activation: at the top concentration
Procedure, shortened: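 H-4-II-E rat hepatoma, 1500 cells/well, 5 hr settle at 37 °C; compound 16 hr, 37 °C, complete medium; Caspase-Glo 3/7, 20 min RT; luminescence. DMSO = 0%, 100 uM tamoxifen = 100%; Hill-equation AC50.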

Q: With `Cc1cn([C@H]2C[C@H](N=[N+]=[N-])[C@@H](CO)O2)c(=O)[nH]c1=O` as the compound, how does the “caspase-3 activation” value read?
A: The value was -0.395% (inactive).

Q: Which outcome does the source give for `Cc1cn([C@H]2C=C[C@@H](CO)O2)c(=O)[nH]c1=O` here?
A: Its outcome is “inactive”.

Q: With `COc1ccc(CCN(C)CCCC(C#N)(c2ccc(OC)c(OC)c2)C(C)C)cc1OC` (stereo not drawn) as the compound, how does the “caspase-3 activation” value read?
A: The value was 1.86% (inactive).

Source: PubChem BioAssay (NCATS)
